The full ranking holds about 59,000 sequences; the median of the read-out is about -0.00055, and the lowest 2% start at about -2. The entries come from a sample that favours the lowest values as a whole.

The nature of the experiment: Identification of proteins required for the processing of the EWS-FLI1 nascent transcript.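 Also: robust z of luciferase light less the median z of siRNAs with the same seed.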 Particulars: TC32 Ewing sarcoma NR0B1-luc vs CMV-luc (EWS-FLI1 target promoter against control promoter), 48 h; screened at 20 nM (by protocol). In short, it runs like this:
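Three siRNAs per gene, each in a separate well at 20 nM, were transfected into TC32 cells bearing either reporter construct. Luminescence was measured two days on, and per-gene comparison relied on seed-corrected Z values.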
In the case of UAGCUGUCCGUGAAGAUCC against ADCYAP1, the seed-corrected z-score came to 0.344.
In turn, UCUUCGAACUGAAUGAGUG against ME2 showed a seed-corrected z-score of 0.165.
With AAGGUUGCUCGUUCUAUGG against CASP5 the figure was -2.33; with UUCAUUUAAAUUCUAACAC against SYNC, 0.372.
With UAAUCGUUUCUACAAGAUC against ATF7IP the figure was -2.43; with AUCCGUACGCCUCCGAUUC against PCSK4, -0.594; with AAUCUUCACAUCAUUCUGG against TMEM70, -0.646.
As for UGAUGAGAUAGAGCCGUGC against TRIM56, the figure is -0.836; as for AAACCUAAAAAUGCACUCC against MAGEE1, 0.116.
UUUCAUCCUAGAAACUCCC against SLC45A3 displayed a seed-corrected z-score of 0.412.
In turn, AAAGUGAUUCCCACAGCUG against CCS had a seed-corrected z-score of 1.5.
As for UCCGUUCAUAGUCUUCUCC against CSPP1, the figure is -2.12.
With UUUUCGAUCAUCACCACAC against YWHAQ the figure was -0.216.
The sequence UCAGGAUCCAGACAGUUGC against TP53AIP1 yielded a seed-corrected z-score of 0.541.
As for AAGGUGUUCACGUAGGCUG against CLN3, the figure is -2.78; as for AUAUGUAUCAGAACUGGGA against SAE1, -0.67.
As for UGAUCCAUGGGUUCGAUCC against ROCK2, the figure is -0.007; as for UCCUCCUUGUCCAUGAUGC against CDC42EP4, 0.732.
As for UUACACUUCAUUUCCAGAG against WNT11, the figure is 1.06.
For the sequence UUUCUCUGAAGUUAAGUCC against G0S2, the seed-corrected z-score amounted to -0.192.
Sequence UCCGUUUCCAUAAUUACAG against SCUBE1 returned a seed-corrected z-score of -0.917.
With GAAUUUCAGCCGUAGCACG against TMUB1 the figure was -2.19.
On to UAGCAUACUAUUGUCCUGC against MRPL42, for which the seed-corrected z-score was 0.102.
With UAAUAGUCAGGUUCCCUGU against OR6C2 the figure was -0.02; with AAGUUUAUGGACAAUUUCC against SMYD5, 0.313; with UGCUUGCUCGCAAAAGUCC against TSHZ1, 0.387.
Turning to AACUGGUUCAUCAGUGUCC against WDR89, the seed-corrected z-score was -2.
With AACUAAACCAGCUCGCUUC against LRRC8C the figure was 2.39; with UCUGGUAGUUCUUCAAGGC against LINC00238, 0.0623.
The sequence UUUUGCACCUGGGUCCUAC against LRWD1 yielded a seed-corrected z-score of 0.154.
With UAGAGGAUAAUGUUCUCGG against ABHD17C the figure was -12.1; with UUGGUAGUAGAUCAUAUGC against STXBP3, -0.0771.
With UUCGGACUCAGCUUCUCCA against EXD3 the figure was 0.0948.
Take UAGCUUGAUAAUAACCAGC against EMC8: the seed-corrected z-score was determined as 0.529.
With UCCAGUUGUAGUUCGGCAG against KISS1 the figure was -2.32; with AAGGCAACAGUGUCCCAUG against SMIM22, -1.28; with UCUUUGAGAAUGUCAAGCU against TIMM44, 0.11.

These data come from PubChem BioAssay AID1159506 (National Center for Advancing Translational Sciences (NCATS), 2015).
